Drawing on PubChem BioAssay (Tox21), this text covers Potency and activity change, negative = inhibition for 31 compounds.

Experiment [1] in a line: qHTS assay to identify small molecule antagonists of the estrogen receptor alpha (ER-alpha) signaling pathway using the BG1 cell line in the presence of 0.1 nM 17-beta-estradiol - cell viability counter screen (AID 1259241). Further: nearly all actives have a fitted effect of over 40% in size. Further: potency means the concentration at half of the fitted maximal effect. Put shortly: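 VM7Luc4E2 cells (endogenous ER-alpha, 4×ERE-luciferase), hormone-starved 5 days in charcoal-stripped FBS, were treated with compounds plus 0.1 nM 17beta-estradiol for 22 hr at 37C; viability read in same wells as CellTiter-Fluor live-cell protease fluorescence.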
In general terms: In qHTS, concentration-response curves come from the screen itself.

Experiment [2] in a line: qHTS assay to identify small molecule HDAC inhibitors (AID 1259364). Further: potency means the concentration at half of the fitted maximal effect.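 Further: wild-type HCT-116 cells with endogenous class I/II HDAC activity; nearly all actives have a fitted effect of over 45% in size.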 On activity change, negative = inhibition: top concentration of the series differs between compounds. Put shortly:
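Read-out: luminescence of HDAC-Glo I/II reagent, 30 min RT, reflecting class I/II deacetylase activity in whole HCT-116 cells pre-exposed 2 h to DMSO-dissolved compounds.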

Experiment [3] is described as follows: qHTS assay to identify small molecule HDAC inhibitors - cell viability counter screen (AID 1259365). Further: nearly all actives have a fitted effect of over 50% in size. Further: potency means the concentration at half of the fitted maximal effect. In short, it runs like this:
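Wild-type HCT-116 cells were seeded at 1,500 per well, incubated overnight at 37 C, then exposed to compounds in DMSO for 2hr. Viability was read by CellTiter-Glo luminescence after 30min at room temperature.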

Experiment [4] is described as follows: qHTS assay to identify small molecule agonists of the sonic hedgehog signaling (Shh) pathway - cell viability counter screen (AID 1259366). Further: nearly all actives have a fitted effect of over 50% in size. Further: potency means the concentration at half of the fitted maximal effect. Put shortly: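 NIH/3T3-derived 3T3 Gli1-Luc cells (stable Gli1-responsive firefly luciferase reporter) were seeded, rested 4 hr at 37 C/5% CO2, then exposed to compounds in DMSO for 24 hr; viability was read by CellTiter-Fluor fluorescence in the same wells.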

A short description of experiment [5]: qHTS assay to identify small molecule antagonists of the sonic hedgehog signaling (Shh) pathway - cell viability counter screen (AID 1259367). Further: nearly all actives have a fitted effect of over 55% in size. Further: potency means the concentration at half of the fitted maximal effect. Put shortly:
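Using CellTiter-Fluor, viability of Gli1-Luc reporter 3T3 cells is read by fluorescence in the wells used for the Shh luciferase assay. Treatment lasts 23 hr with conditioned medium, then reagent 1 hr at 37C.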

Experiment [6] is described as follows: qHTS assay to identify small molecule agonists of the sonic hedgehog signaling (Shh) pathway (AID 1259368; calls by dose curve; further: series mostly up to about 92 µM; nearly all actives have a fitted effect of over 15% in size). In short, it runs like this:
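A Gli1 transcriptional response element controlled firefly luciferase in 3T3Gli1-Luc cells. Compounds and a positive control were added 4 hr after plating, and cells were incubated a further 24 hr at 37 C before luminescence detection.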

Experiment [7] in a line: qHTS assay to identify small molecule antagonists of the androgen receptor (AR) signaling pathway using the MDA cell line in the presence of 0.5 nM R1881 - cell viability counter screen (AID 1259242). Further: nearly all actives have a fitted effect of over 45% in size. Further: potency means the concentration at half of the fitted maximal effect. In short, it runs like this:
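Viability of MDA-kb2 cells was multiplexed with the luciferase AR readout; after 16 hr with compounds and R1881 at 0.5 nM final, CellTiter-Fluor fluorescence was recorded.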

For experiment [8], the target named is Androgen receptor (Homo sapiens) (UniProt P10275). The experiment can be described thus: qHTS assay to identify small molecule antagonists of the androgen receptor (AR) signaling pathway using the MDA cell line in the presence of 0.5 nM R1881 (AID 1259243). Further: nearly all actives have a fitted effect of over 50% in size. Further: potency means the concentration at half of the fitted maximal effect. In short, it runs like this:
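Reporter cells cultured without CO2 receive test chemicals, then 0.5 nM R1881 final; after 16 hr at 37C, ONE-Glo is added and light output recorded.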

Experiment [9] addresses Estrogen receptor (Homo sapiens) (UniProt P03372). The experiment can be described thus: qHTS assay to identify small molecule antagonists of the estrogen receptor alpha (ER-alpha) signaling pathway using the BG1 cell line in the presence of 0.1 nM 17-beta-estradiol (AID 1259244). Further: nearly all actives have a fitted effect of over 50% in size. Further: potency means the concentration at half of the fitted maximal effect. Put shortly:
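Estradiol at 0.1 nM (final) stimulates the endogenous ER-alpha of VM7Luc4E2 cells carrying an ERE-driven luciferase; compounds are co-incubated 22 h at 37C and luciferase output quantified by luminescence.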

The nature of experiment [10]: qHTS assay to identify small molecule phospholipidosis (PLD) inducers (AID 1259344; active means well fitted curve in the direction sought with a large enough effect; an effect the other way counts as inactive or inconclusive). Put shortly: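 Fluorescent phospholipid staining (LipidTOX Red) measured by automated microscopy in fixed HepG2 cells after 24 h treatment; nuclei counterstained with Hoechst 33342; amiodarone as reference inducer.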

Values joined by “and” are separate entries in the source; they are usually repeats but may differ in a detail not shown here. Identical values can stand only once. Results filed as inconclusive are left out. Some structures have more than one record in an assay (separate samples or runs), and their calls can disagree. Active and inactive are the calls of the source. Unless noted, the call rests on the fitted dose curve; in most records, active means well fitted curve in the direction sought with a large enough effect in the repeat runs; inconclusive means weak or mixed curves; inactive means no such curve, though single readings can be large; an effect the other way counts as inactive or inconclusive.
On the % scale 0 is the no-effect control and ±100 the full control effect.

Sequence of Androgen receptor (Homo sapiens) (P10275 whole entry, looked up): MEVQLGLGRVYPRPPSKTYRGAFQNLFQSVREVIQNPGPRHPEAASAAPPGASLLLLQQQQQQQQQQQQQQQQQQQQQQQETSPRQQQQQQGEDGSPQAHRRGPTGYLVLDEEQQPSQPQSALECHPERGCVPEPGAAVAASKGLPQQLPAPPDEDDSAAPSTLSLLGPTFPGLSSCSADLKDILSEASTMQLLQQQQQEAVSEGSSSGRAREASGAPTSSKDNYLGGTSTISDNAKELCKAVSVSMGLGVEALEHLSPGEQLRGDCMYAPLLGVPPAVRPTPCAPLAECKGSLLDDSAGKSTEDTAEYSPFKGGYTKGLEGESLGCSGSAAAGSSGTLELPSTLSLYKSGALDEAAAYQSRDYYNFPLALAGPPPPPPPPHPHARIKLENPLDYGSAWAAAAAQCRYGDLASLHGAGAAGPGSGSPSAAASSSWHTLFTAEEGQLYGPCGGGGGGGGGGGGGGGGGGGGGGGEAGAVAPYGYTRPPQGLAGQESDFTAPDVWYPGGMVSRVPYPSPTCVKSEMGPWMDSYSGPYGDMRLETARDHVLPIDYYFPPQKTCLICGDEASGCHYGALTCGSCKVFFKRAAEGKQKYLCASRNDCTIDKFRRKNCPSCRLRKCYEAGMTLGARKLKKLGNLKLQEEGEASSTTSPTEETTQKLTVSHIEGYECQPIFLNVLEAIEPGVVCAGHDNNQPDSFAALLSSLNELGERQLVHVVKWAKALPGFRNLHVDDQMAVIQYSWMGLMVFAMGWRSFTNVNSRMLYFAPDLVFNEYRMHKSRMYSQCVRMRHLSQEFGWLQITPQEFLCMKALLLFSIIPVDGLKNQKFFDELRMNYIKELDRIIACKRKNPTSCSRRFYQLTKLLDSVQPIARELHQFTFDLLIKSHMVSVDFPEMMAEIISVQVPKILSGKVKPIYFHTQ
Sequence of Estrogen receptor (Homo sapiens) (P03372 whole entry, looked up): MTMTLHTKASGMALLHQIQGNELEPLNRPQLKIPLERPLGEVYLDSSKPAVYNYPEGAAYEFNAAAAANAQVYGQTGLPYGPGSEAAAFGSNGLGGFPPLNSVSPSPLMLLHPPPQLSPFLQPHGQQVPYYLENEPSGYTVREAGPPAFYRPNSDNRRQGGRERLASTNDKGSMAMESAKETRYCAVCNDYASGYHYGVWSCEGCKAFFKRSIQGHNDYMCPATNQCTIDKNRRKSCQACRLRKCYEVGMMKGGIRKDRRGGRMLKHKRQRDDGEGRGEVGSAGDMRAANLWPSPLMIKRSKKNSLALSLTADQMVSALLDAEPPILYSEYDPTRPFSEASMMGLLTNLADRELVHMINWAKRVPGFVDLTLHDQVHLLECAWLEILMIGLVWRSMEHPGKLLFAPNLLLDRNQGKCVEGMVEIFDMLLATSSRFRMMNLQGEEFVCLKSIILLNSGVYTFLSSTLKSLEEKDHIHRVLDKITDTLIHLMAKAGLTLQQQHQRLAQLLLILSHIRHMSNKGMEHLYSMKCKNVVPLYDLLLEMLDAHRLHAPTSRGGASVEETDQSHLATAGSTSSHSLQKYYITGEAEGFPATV

With `CN(C)C(=S)S`, the Potency was 43.3 µM (active) in [1]; 12.4 µM (active) and 6.07 µM (active) and 4.86 µM (active) in experiment [4]; 7 µM (active) and 4.82 µM (active) and 54.5 µM (active) in [5]. In addition, the Potency entry in experiment [2], in experiment [3] and in experiment [6] was “inactive” in each case.
As for `COP(=O)(OC)SCn1c(=O)oc2cc(Cl)cnc21`, the Potency result in experiment [1], in experiment [7], in experiment [3], in experiment [4], in experiment [5] and in [6] was “inactive” each time.
Consider `CSCCCN=C=S`, for which the Potency result in experiment [1], in experiment [7], in [2], in [4], in [5] and in [6] was “inactive” throughout.
Take `Oc1cc(Cl)c(Cl)c(Cl)c1`: the Potency entry in experiment [1], in [2], in [3], in experiment [4] and in [6] was “inactive” each time. In addition, the Potency in experiment [8] is 46.1 µM (active); in experiment [9] it was 41 µM (active).
For `CN(C)c1ccc(N=Nc2ccccc2)cc1`, the Potency is 54.5 µM (active) in [1], 4.33 µM (active) in experiment [2] and 27.3 µM (active) in [4]. Moreover, the Potency entry in experiment [3] was “inactive”.
Turning to `CC(=[OH+])/C=C(/C)[O-].CC(=[OH+])/C=C(\C)[O-].CC(=[OH+])/C=C(\C)[O-].[Al]`, the Potency entry in [1], in [7], in experiment [2], in [3], in experiment [4] and in [5] was “inactive” in each case. Besides, the Potency entry in [6] is “inactive”.
Consider `N#Cc1c(-c2ccc(Cl)cc2)[nH]c(C(F)(F)F)c1Br`, for which the Potency entry in [1], in experiment [2] and in experiment [3] was “inactive” in each case. In addition, the Potency in experiment [8] was 0.433 µM (active); in [9] it was 0.611 µM (active); in experiment [5] it was 27.3 µM (active).
As to `O=C(Nc1ccc2[nH]ccc2c1)c1cc2cc(F)ccc2n1Cc1cccc(F)c1`, the Potency result in [1], in experiment [9], in [2], in [3] and in experiment [6] was “inactive” each time. Besides, the Potency in experiment [4] is 43.3 µM (active); in [5], 68.6 µM (active).
On to `ClC1=C(Cl)[C@]2(Cl)[C@@H]3[C@@H]4C[C@@H]([C@H]5O[C@@H]45)[C@@H]3[C@@]1(Cl)C2(Cl)Cl`, for which the Potency result in experiment [1], in [10], in [2], in experiment [3] and in [6] was “inactive” throughout. In [9], the Potency is 68.6 µM (active).
Regarding `Oc1ccc(C2(c3ccc(O)cc3)CCCCC2)cc1`, the Potency result in [1], in experiment [7], in experiment [2], in experiment [3] and in [6] was “inactive” each time. In [4], the Potency is 25.9 µM (active).
As to `CC(=O)[O-].CC(=O)[O-].[Hg+2]`, the Potency in experiment [1] was 17.2 µM (active); in experiment [7] it was 7.7 µM (active); in [2], 19.3 µM (active); in experiment [3] it was 61.1 µM (active); in [4], 2.17 µM (active); in experiment [5], 4.33 µM (active). Moreover, in [6], the Potency result is “inactive”.
With `C1CCC2CCCCC2C1` (stereo not given), the Potency entry in experiment [1], in [7], in [2], in experiment [3], in experiment [4] and in [5] was “inactive” each time. Moreover, the Potency result in experiment [6] is “inactive”.
Consider `Cc1cc(N=Nc2ccccc2C)ccc1N`, for which the Potency is 24.3 µM (active) in [1]; 54.5 µM (active) and 48.6 µM (active) in [8]; 8.63 µM (active) and 4.86 µM (active) in [2]; 27.3 µM (active) and 30.6 µM (active) in experiment [4]; 27.3 µM (active) and 30.6 µM (active) in [5]. Also, the Potency result in [3] and in [6] was “inactive” each time.
In the case of `CC1(C)C(/C=C(\Cl)C(F)(F)F)C1C(=O)OC(C#N)c1cccc(Oc2ccccc2)c1` (stereo not given), the Potency entry in [1], in [7], in experiment [2], in [3], in experiment [5] and in experiment [6] was “inactive” in each case.
As to `CN(C)C(=S)[S-].CN(C)C(=S)[S-].[Cu+2]`, the Potency in [1] is 1.67 µM (active); in experiment [7], 5.92 µM (active); in experiment [4], 2.64 µM (active); in [5], 3.33 µM (active). Moreover, in [2], the activity change, negative = inhibition was -15% [at 19 µM] (inactive).
For `BrC(Br)Br`, the Potency result in experiment [1], in experiment [7], in experiment [2], in experiment [3], in experiment [4] and in [5] was “inactive” each time. Besides, the Potency result in experiment [6] is “inactive”.
As to `Oc1c(Br)c(Br)c(Br)c(Br)c1Br`, the Potency result in experiment [1], in experiment [2], in [3], in [4], in experiment [5] and in experiment [6] was “inactive” in each case.
As to `Clc1ccc(CSC(Cn2ccnc2)c2ccc(Cl)cc2Cl)cc1` (stereo not given), the Potency entry in experiment [1], in experiment [10], in experiment [2] and in [6] was “inactive” throughout. For the same compound, the Potency in experiment [5] was 26.6 µM (active).
Turning to `Cn1[nH]nnc1=S`, the Potency result in [1], in experiment [7], in experiment [2], in [3], in experiment [4] and in experiment [5] was “inactive” each time. The Potency entry in [6] is “inactive”.
`COc1cccc2c1C(=O)c1c(O)c3c(c(O)c1C2=O)C[C@@](O)(C(=O)CO)CC3OC1CC(N2CCOC(OC)C2)C(O)C(C)O1` (stereo not given in full): the Potency was 13.3 µM (active) in experiment [1], 0.119 µM (active) in experiment [8], 0.237 µM (active) in experiment [4] and 0.168 µM (active) in [5]. The Potency entry in experiment [3] and in [6] was “inactive” in each case.
Take `CC(C)CC(C)Nc1ccc(Nc2ccccc2)cc1` (stereo not given): the Potency in [1] is 53.5 µM (active); in experiment [4] it was 26.8 µM (active); in experiment [5] it was 16.9 µM (active). Besides, the Potency result in experiment [2], in experiment [3] and in experiment [6] was “inactive” in each case.
With `Cc1cc(C(C)(C)c2cc(C)c(O)c(C)c2)cc(C)c1O`, the Potency result in experiment [1], in experiment [7], in experiment [2], in experiment [3], in experiment [5] and in experiment [6] was “inactive” each time.
Turning to `S=C=Nc1cccc2ccccc12`, the values for the Potency in experiment [1] and in [4] were 30.3 µM (active) and 53.9 µM (active), respectively. Moreover, the Potency result in experiment [7], in [2], in experiment [3] and in experiment [6] was “inactive” each time.
`CC(C)(c1ccc(O)c(-c2ccccc2)c1)c1ccc(O)c(-c2ccccc2)c1`: the figures for the Potency in [8] and in experiment [4] were 30.6 µM (active) and 15.4 µM (active), respectively. The Potency entry in experiment [2] and in experiment [6] was “inactive” throughout.
Consider `CC1(C)CC/C(=C/c2ccc(Cl)cc2)C1(O)Cn1cncn1` (stereo not given), for which the Potency entry in experiment [7], in experiment [10], in experiment [2], in experiment [3] and in experiment [6] was “inactive” throughout. For the same compound, the Potency was 1.21 µM (active) in experiment [8] and 17.1 µM (active) in experiment [4].
On to `NNC(=O)c1ccccc1`, for which the Potency entry in [7], in [9], in experiment [3] and in experiment [4] was “inactive” in each case. For the same compound, the Potency in experiment [5] was 39.6 µM (active).
`Nc1c(Oc2ccccc2)cc(O)c2c1C(=O)c1ccccc1C2=O`: the Potency entry in experiment [7], in experiment [8], in experiment [9], in experiment [2], in experiment [3] and in experiment [4] was “inactive” throughout.
Consider `O=c1[nH]c2ccccc2n1C1CCN(CCCC(c2ccc(F)cc2)c2ccc(F)cc2)CC1`, for which the Potency in experiment [7] is 54.5 µM (active) and inactive; in [9], 48.6 µM (active); in experiment [4], 27.3 µM (active). Further, the Potency result in experiment [2], in experiment [3], in experiment [5] and in [6] was “inactive” throughout.
For the compound `CCCN(CCC)CCc1c[nH]c2ccccc12`, the Potency result in experiment [7], in experiment [9], in experiment [2], in experiment [3], in experiment [4] and in experiment [5] was “inactive” each time. Also, the Potency result in experiment [6] was “inactive”.
Regarding `CC(C)(C)c1cc([N+](=O)[O-])cc(C(C)(C)C)c1O`, the Potency in experiment [7] is 13.7 µM (active); in [9], 6.11 µM (active). Moreover, the Potency entry in experiment [2], in [3] and in experiment [4] was “inactive” throughout.
For the compound `O=[N+]([O-])c1cc([N+](=O)[O-])c2ccccc2c1`, the Potency entry in experiment [7], in experiment [2], in [3], in experiment [4], in experiment [5] and in experiment [6] was “inactive” throughout. The Potency in experiment [8] is 4.33 µM (active).
